The full list was thinned out, with hits kept by preference.
RMI FANCM FP: inhibitors of human RMI core complex binding to FANCM MM2. Fluorescence polarization, RMI core complex with F-MM2 peptide; active compounds read low. FP signal (polarization) at 33 µM. 70,000 compounds, 0.58% hits; in the data active means FP signal below about 40
Each line names hits and unclear results; the compound was inactive in the other large screens; ! = a repeat was not active.

CCn1c(/C=N\Nc2nc3ccccc3s2)nc2ccccc21	none
CSc1nccc(-c2sc(-c3ccc(Cl)cc3)nc2C)n1	RMI FANCM FP 32
CCOC(=O)c1c(NC(=O)CCS(=O)(=O)c2ccc(Cl)cc2)sc2c1CCN(C(C)=O)C2	none
O=C(COc1ccc(Cl)cc1Cl)Nc1ccncc1NC(=O)COc1ccc(Cl)cc1Cl	none
O=C(Nc1cccc2c1CCCC2)c1cnc2n(c1=O)CCS2	none
COc1ccc(-c2cc(-c3ccccc3)nc(SCC(=O)NCC3CCCO3)c2C#N)cc1 (stereo not given)	none
O=C1c2c(O)ccc([N+](=O)[O-])c2C(=O)c2c(O)ccc([N+](=O)[O-])c21	RMI FANCM FP -25
CCN1CCCC1CNC(=O)c1cc(S(N)(=O)=O)ccc1OC (stereo not given)	RMI FANCM FP 2!
Cc1cc(C)cc(NC(=O)Cn2cnc3c(sc4ccccc43)c2=O)c1	none
CC1=C(C#N)C(c2cn[nH]c2-c2cccs2)C2=C(CCCC2=O)N1 (stereo not given)	none
NC(=O)C1Cc2ccccc2N1C(=O)Nc1cccs1 (stereo not given)	RMI FANCM FP 28
Cc1ccc2nc(-c3ccc(OCC(=O)N=Nc4c(O)[nH]c5ccccc45)cc3)cc(-c3ccccc3)c2c1	RMI FANCM FP 20
Cc1cc(Nc2ccc(F)c(Cl)c2)nc(-n2cc([N+](=O)[O-])cn2)n1	none
COc1ccc(-c2cc(-c3ccc(OC)cc3)c3c(N)c(C(=O)c4ccc(Cl)cc4)sc3n2)cc1	none
O=C(Nc1nnc(C2CCCO2)o1)c1ccc([N+](=O)[O-])s1 (stereo not given)	none
O=C(NC(=S)N1CCN(c2ccc(F)cc2)CC1)c1ccccc1	none
Cc1ccc(C)c(Cn2cc(SCC(=O)NC3CCCCC3)c3ccccc32)c1	none
O=C1CCC(=O)N1CNc1ccccc1OC(F)(F)F	none
CCOC(=O)N1CCN(C(c2ccccn2)c2c(-c3ccccc3)n(O)c3ccccc23)CC1 (stereo not given)	RMI FANCM FP 26
COc1ccc(-c2c3c(nc4sc(C(=O)Nc5ccc(F)cc5)c(N)c24)CC(C)(C)CC3=O)cc1	none
CC1C(=O)NCCN1C(=O)CCSc1ccc(Cl)cc1 (stereo not given)	none
CCN1CCc2c(sc(NC(=O)CCS(=O)(=O)c3ccc(F)cc3)c2C(N)=O)C1	RMI FANCM FP 37
CC(C)(CCOC(=O)c1ccc([N+](=O)[O-])o1)Nc1ccc(C(F)(F)F)cc1[N+](=O)[O-]	RMI FANCM FP 40
Cc1nn(-c2ccccc2)c(N2CCCCC2)c1/C=N\Nc1nc2ccccc2s1	RMI FANCM FP 8
CCSc1nnc(NC(=O)CSc2ncnc3c2cnn3-c2ccccc2)s1	none
O=C(CCSc1ccccc1)NCCOc1cccc(C(F)(F)F)c1	none
CCOC(=O)N1CCN(C(=O)CSc2nc(=O)n3ccc(C)cc3n2)CC1	RMI FANCM FP 29
CCOC(=O)c1nn(-c2ccc(OC)cc2)c(=O)c2c(NC(=O)c3c(OCC)ccc4ccccc34)scc12	none
Cc1c(C)c2c(c(C)c1O)CCC(C)(C(=O)O)O2 (stereo not given)	RMI FANCM FP 1
COc1ccc(-c2c3c(nc4sc(C(=O)c5ccc(Cl)c(Cl)c5)c(N)c24)CC(C)(C)CC3=O)cc1	none
COC(=O)c1sc2ccccc2c1NC(=O)c1ccn(C)n1	none
Nc1nc(SCc2cccc([N+](=O)[O-])c2)[nH]c(=O)c1NC(=O)c1ccccc1F	none
COc1ccc(-c2cc(-c3ccc(C)c(C)c3)nc3sc(C(N)=O)c(N)c23)cc1	none
NC(=O)c1c(NC(=O)CS(=O)(=O)c2ccccc2)sc2c1CCN(Cc1ccccc1)C2	RMI FANCM FP 21
Fc1ccc(-c2noc(-c3ccc4c(c3)CCO4)n2)cc1	none
COc1ccc(CCNC(=O)CSc2ncnc3[nH]ncc23)cc1OC	none
O=[N+]([O-])c1ccc(S(=O)(=O)c2ccccc2)cc1O	none
O=C(c1cc(=O)c2ccccc2o1)N(C(=O)N1CCCCC1)c1cccc(Cl)c1	none
Brc1ccc2c(c1)C=CC2	none
Cc1cc(C)cc(C(=O)NCC2CCN(C3CCCC3)CC2)c1	none
CC1(C)CC(=O)C2=C(C1)Nc1[nH]c(=S)[nH]c(=O)c1C2c1ccc2c(c1)OCO2 (stereo not given)	none
N#Cc1c(SCC(=O)c2ccc(O)c(O)c2)nc2c(c1-c1ccc(OCc3ccccc3)cc1)CCCC2	RMI FANCM FP 24
CCOC(=O)c1cc(C#N)c(Sc2ccccc2)nc1C(F)(F)F	none
CCOC(=O)[C@H](CCc1ccccc1)N[C@H]1CCc2ccccc2N(CC(=O)O)C1=O	none
CS(=O)(=O)N1CCC(C(=O)Nc2cccc(-c3nc4ccccc4[nH]3)c2)CC1	none
CC(C)(C)c1cc(C(=O)/C(C#N)=N\Nc2cccc(Cl)c2)no1	none
CCCc1ccc(S(=O)(=O)NCC2CCN(Cc3ccco3)CC2)cc1	none
C[C@H](NC(CCc1ccccc1)C(=O)O)C(=O)N1CCC[C@H]1C(=O)O (stereo not given in full)	RMI FANCM FP 34
COc1cc(C(=O)Nc2nnc(-c3ccc4c(c3)OCO4)o2)cc(OC)c1OC	RMI FANCM FP 33
C=CCn1c(SCC(=O)Nc2cc(C(F)(F)F)ccc2Cl)nc2scc(-c3ccc(F)cc3)c2c1=O	none
O=S(=O)(N/N=C\c1cc(Br)ccc1O)c1ccccc1	none
COc1ccc(-c2c(C#N)c(SCC(=O)c3ccc4c(c3)OCO4)nc3c2C(=O)CC(C)(C)C3)cc1	none
COc1ccc(N=Nc2cc(C)c(O)c(CN3CCCCC3)c2)cc1	none
O=C(CCS(=O)(=O)c1ccc(Cl)cc1)Nc1nnc(-c2ccncc2)o1	none
S=C(NCc1ccccc1)NNc1nc(-c2ccccc2)c2cc(Cl)ccc2n1	none
CC(C)c1nn(CC(=O)NCc2ccco2)c(=O)c2c1cnn2-c1ccc(F)cc1	none
O=S(=O)(N=Cc1cc(Br)ccc1O)c1ccccc1	RMI FANCM FP 21
CCN1C(=O)Cc2cc(NS(=O)(=O)c3cccc(C)c3)ccc21	none
Cc1ccc(-c2nn(-c3ccccc3)cc2/C=C2\SC(=S)NC2=O)cc1F	none
N#CCCN1CCN(C2=NC(=O)/C(=C\c3ccc(-c4cccc(C(F)(F)F)c4)o3)S2)CC1	none
Cc1ccc2oc(C(=O)NCc3cccs3)cc2n1	none
Cc1nn(C(C)(C)C)c(C)c1/C=N\O	none
O=C(Nc1cccc(Cl)c1)c1ccc(Br)o1	none
CC1(C)S[C@@H]2[C@H](NC(=O)Cc3ccccc3)C(=O)N2[C@H]1C(=O)O	none
COc1cccc(OCC(=O)NCCn2ncc3c(=O)n(Cc4cccc(C)c4)cnc32)c1	none
COc1ccc(/C=N\N=C2\NC(=O)C(CC(=O)Nc3sc4c(c3C#N)CCCC4)S2)cc1 (stereo not given)	none
CCOC(=O)N1CCN(C(c2ccncc2)c2c(C)[nH]c3ccccc23)CC1 (stereo not given)	none
CCCCOc1ccc(C(=O)Nc2ccc3c(c2)NC(=O)C(C)(C)CO3)cc1	none
Cc1ccc(C)c(S(=O)(=O)Nc2ccc(Cl)c(C(F)(F)F)c2)c1	none
COc1ccc2nc(-c3ccc(F)c(NC(=O)c4ccc5ccccc5c4)c3)cn2n1	none
CC(=O)N1CCc2c(sc(NC(=O)c3cc(-c4cccs4)nc4ccccc34)c2C(N)=O)C1	none
COc1cccc2c1c(NC(=O)CSCC(=O)O)nn2C	none
Cc1nc(-n2nc(-c3cccs3)cc2NC(=O)COc2ccc(C(C)C)cc2)[nH]c(=O)c1C	none
COc1ccc(-c2nn(-c3ccccc3)cc2CN(Cc2ccccc2)C(=O)/C=C/C(=O)O)cc1	none
COc1cc(NS(=O)(=O)c2ccc3ccccc3c2)ccc1N1CCCCC1=O	none
